The structures appear in SMILES notation. The panel holds about 83,000 compounds, 20% with a hit somewhere; the sample as a whole holds those more often.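 Interpretation: 100, growth as untreated; towards 0, rising growth inhibition; 0, no net growth; 0 to -100, cell death. Compounds scoring below 10 were considered active.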 A number with no mark means an inactive call. The source made the active and inactive calls.

The text below walks through data of PubChem BioAssay (NCI).

Among the test systems are SR leukemia; RPMI-8226 leukemia; OVCAR-8 ovarian; OVCAR-5 ovarian; OVCAR-4 ovarian; SK-OV-3 ovarian; IGROV1 ovarian; OVCAR-3 ovarian; HS 578T breast; NCI/ADR-RES ovarian; T-47D breast; BT-549 breast; MDA-MB-435 melanoma; SW-620 colon; MCF7 breast; HCT-116 colon; HCC-2998 colon; KM12 colon.
Experiment in all cases: NCI-60 one-dose screen, 48 h (100 = growth as untreated, 0 = no growth, -100 = all killed)
Common to all, as to details: 10 µM unless noted

In the case of `CN(C)c1ncc(/C=C2\SC(=S)N(Cc3ccccc3Cl)C2=O)s1`, the growth with SR leukemia is 87.8%; with RPMI-8226 leukemia, 86.3%; in the assay on OVCAR-8 ovarian, 95.8%; with OVCAR-5 ovarian it was 87.9%; in the assay on OVCAR-4 ovarian it was 2.09% (active); in the assay on SK-OV-3 ovarian, 107%. The growth was 70.8% in the assay on IGROV1 ovarian; 26.8% with OVCAR-3 ovarian; 101% with HS 578T breast; 90.8% in the assay on NCI/ADR-RES ovarian; 96.9% with T-47D breast; 102% with BT-549 breast. For the same compound, the growth in the assay with MDA-MB-435 melanoma is 103%; with SW-620 colon, 82.6%; with MCF7 breast, 92.1%; in the assay with HCT-116 colon, 40.5%; in the assay with HCC-2998 colon, 102%; in the assay with KM12 colon it was 97.5%.
Turning to `O=C(CSc1nnc(-c2cccs2)n1-c1ccccc1)Nc1ccc(F)cc1`, the growth was 71.6% in the assay with SR leukemia; 105% in the assay with RPMI-8226 leukemia; 93.5% with OVCAR-8 ovarian; 97.3% in the assay with OVCAR-5 ovarian; 96.4% with OVCAR-4 ovarian; 82.5% in the assay with SK-OV-3 ovarian. The growth was 95.4% with IGROV1 ovarian; 111% in the assay on OVCAR-3 ovarian; 91.8% in the assay on HS 578T breast; 90.7% in the assay with NCI/ADR-RES ovarian; 84.7% in the assay on T-47D breast; 99.3% in the assay on BT-549 breast. Also, the growth was 80.8% in the assay with MDA-MB-435 melanoma; 97.2% with SW-620 colon; 91.9% in the assay on MCF7 breast; 86.3% with HCT-116 colon; 125% in the assay with HCC-2998 colon; 94.1% with KM12 colon.
As to `IP(CCCCCCCCCCSc1n(Cc2ccc3ccccc3c2)c(-c2ccccc2)c(-c2ccccc2)[n+]1Cc1ccc2ccccc2c1)(c1ccccc1)(c1ccccc1)c1ccccc1`, the growth was -39.8% (active) in the assay on SR leukemia; -38% (active) in the assay on RPMI-8226 leukemia; -50.3% (active) in the assay with OVCAR-8 ovarian; -76.1% (active) in the assay on OVCAR-5 ovarian; -68.6% (active) in the assay with OVCAR-4 ovarian; -63% (active) with SK-OV-3 ovarian. Further, the growth is -66.5% (active) with IGROV1 ovarian; -86.4% (active) in the assay on OVCAR-3 ovarian; -30.4% (active) with HS 578T breast; 29.6% with NCI/ADR-RES ovarian; -57.4% (active) with T-47D breast; -71.4% (active) in the assay with BT-549 breast. Further, the growth in the assay on MDA-MB-435 melanoma is -81.7% (active); with SW-620 colon it was -77.8% (active); with MCF7 breast, -54.2% (active); in the assay on HCT-116 colon, -60.9% (active); in the assay with HCC-2998 colon it was -86.8% (active); in the assay with KM12 colon, -83.3% (active).
Turning to `CN1C(=O)N(C)C2C1NN=c1s/c(=C\c3ccccn3)c(=O)n12` (centres undefined), the growth in the assay with SR leukemia is 114%; in the assay with RPMI-8226 leukemia it was 101%; in the assay on OVCAR-8 ovarian, 101%; in the assay on OVCAR-5 ovarian it was 109%; in the assay with OVCAR-4 ovarian, 105%; in the assay with SK-OV-3 ovarian, 110%. Further, the growth in the assay on IGROV1 ovarian was 102%; in the assay on OVCAR-3 ovarian, 115%; with HS 578T breast, 104%; in the assay with NCI/ADR-RES ovarian, 96.7%; with T-47D breast, 108%; in the assay with BT-549 breast, 99.2%. The growth in the assay with MDA-MB-435 melanoma was 88.5%; in the assay on SW-620 colon, 99.3%; in the assay on MCF7 breast, 91.9%; in the assay with HCT-116 colon, 108%; in the assay on HCC-2998 colon, 104%; in the assay on KM12 colon it was 91.6%.
With `CN1CCN(c2ccc3c(C(N)=O)c(NC(=O)c4ccc(C(C)(C)C)cc4)sc3c2)CC1`, the growth with SR leukemia is 34.7%; in the assay with RPMI-8226 leukemia it was 20.1%; in the assay with OVCAR-8 ovarian it was 95.4%; in the assay with OVCAR-5 ovarian, 81.1%; with OVCAR-4 ovarian, 92.3%; in the assay on SK-OV-3 ovarian, 107%. Besides, the growth was 90.3% in the assay on IGROV1 ovarian; 79.3% in the assay on OVCAR-3 ovarian; 91.2% in the assay on HS 578T breast; 85.9% with NCI/ADR-RES ovarian; 92.3% with T-47D breast; 89.9% in the assay on BT-549 breast. In addition, the growth with MDA-MB-435 melanoma is 95.1%; with SW-620 colon, 43.6%; with MCF7 breast, 39.7%; in the assay with HCT-116 colon, 37.6%; with HCC-2998 colon, 96.2%; with KM12 colon it was 81.7%.
`COc1ccc2c(c1)c(-c1nnc(N)nc1-c1cn(C)c3ccccc13)cn2C`: the growth was 84.7% in the assay with SR leukemia; 105% with RPMI-8226 leukemia; 103% with OVCAR-8 ovarian; 86.5% with OVCAR-5 ovarian; 91.3% with OVCAR-4 ovarian; 102% with SK-OV-3 ovarian. For the same compound, the growth is 95.1% in the assay on IGROV1 ovarian; 96.8% in the assay with OVCAR-3 ovarian; 91.2% with HS 578T breast; 90.5% in the assay with NCI/ADR-RES ovarian; 82.3% in the assay with T-47D breast; 108% in the assay with BT-549 breast. Moreover, the growth in the assay on MDA-MB-435 melanoma is 91.6%; in the assay on SW-620 colon, 94.6%; in the assay with MCF7 breast it was 79.5%; in the assay on HCT-116 colon it was 89.2%; in the assay with HCC-2998 colon, 102%; in the assay with KM12 colon, 94.6%.
Turning to `COc1cc(O)c2c(c1)[C@H]1O[C@@H]1C[C@H](O)[C@H](O)C(=O)/C=C\C[C@H](C)OC2=O`, the growth in the assay on SR leukemia was 22.3%; in the assay on RPMI-8226 leukemia it was 24.5%; with OVCAR-8 ovarian, 59.3%; with OVCAR-5 ovarian, 61.5%; in the assay with OVCAR-4 ovarian, 27%; in the assay on SK-OV-3 ovarian, 80.2%. The growth is 39% in the assay with IGROV1 ovarian; 32.1% in the assay with OVCAR-3 ovarian; 76.6% in the assay on HS 578T breast; 78.7% in the assay on NCI/ADR-RES ovarian; 30.1% in the assay with T-47D breast; 2.6% (active) with BT-549 breast. The growth in the assay on MDA-MB-435 melanoma was 19.2%; in the assay with SW-620 colon it was 21.8%; with MCF7 breast, 43.3%; in the assay with HCT-116 colon, 27.7%; with HCC-2998 colon, 65.1%; with KM12 colon, 90.4%.
In the case of `O=c1[nH]c(CNc2ccc(NCc3c(-c4ccccc4)no[n+]3[O-])cc2)nc2c1cnn2-c1ccccc1`, the growth is 45.7% in the assay on SR leukemia; 61.9% in the assay on RPMI-8226 leukemia; 79.4% in the assay with OVCAR-8 ovarian; 109% with OVCAR-5 ovarian; 64.3% in the assay with OVCAR-4 ovarian; 102% in the assay on SK-OV-3 ovarian. Besides, the growth in the assay with IGROV1 ovarian was 73.5%; with OVCAR-3 ovarian, 94.4%; in the assay with HS 578T breast, 85.8%; in the assay on NCI/ADR-RES ovarian, 60.6%; with T-47D breast it was 42.5%; in the assay with BT-549 breast it was 62.1%. The growth in the assay on MDA-MB-435 melanoma is 77.8%; in the assay with SW-620 colon, 92.8%; in the assay on MCF7 breast it was 50.1%; with HCT-116 colon, 49.6%; in the assay on HCC-2998 colon, 84.4%; in the assay with KM12 colon, 73.3%.
